# A selection: hits, their analogues and other compounds. The true share with any hit is near 1.5%.
# MEX-5 binding: MEX-5 zinc finger RNA-binding disruptors – biochemical, C. elegans, fluorescence polarization, MLPCN library, primary screen. Zinc finger protein mex-5 (Caenorhabditis elegans), Q9XUB2. MEX-5/FITC-TCR2 RNA binding; stronger effect = lower value. activity score (negative = inhibition of binding), % at 10 µM. hit rate 0.38% among 300,000. AID 1832, 2009;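 active means inhibition past about -25% in most replicates, and total fluorescence under double the plate's negative control median, limit read from the data; inconclusive means replicates evenly split on the limit, or fluorescence at least double controls; inactive means too little inhibition in most replicates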;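 further: 0% = DMSO and -100% = 5 µM competing unlabeled TCR2 RNA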
# GLD-1 TGE inh: GLD-1/TGE RNA complex disruptors, primary screen, biochemical, fluorescence polarization. AID 2280, 2010. purified GLD-1 + fluorescein TGE RNA. inhibition, % at 5.96 µM. hit rate 0.44% among 320,000. Female germline-specific tumor suppressor gld-1 (Caenorhabditis elegans), Q17339;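 active means percent inhibition above a per-plate cutoff, the plate mean of test compounds plus 3 SD, cut at about 30% in these data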;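 further: 0% = DMSO wells with GLD-1 and probe and 100% = wells lacking GLD-1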
# IDE act: human IDE activators in live cells, primary screen, fluorescence polarization, HEK cells, FAbeta-B substrate; Insulin-degrading enzyme (Homo sapiens), P14735; FAbeta-B cleavage; 0% vehicle, 100% cell-free pure enzyme wells; activation, % at 5.96 µM; hit rate 0.073% among 340,000; AID 493087, 2011;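 active means activation above the mean of all tested compounds plus 3 SD, set per screening campaign, cut at about 17% in these data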
# Bcl-xL primary: inhibitors of human Bcl-xL, primary screen, biochemical, fluorescence polarization, HTS | Bcl-2-like protein 1 (Homo sapiens), Q07817 | GST-Bcl-xL / FITC-Bim BH3 peptide fluorescence polarization | inhibition, % at 10.9 µM | hit rate 0.7% among 320,000 | AID 2129, 2009;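 active means inhibition above the mean of all tested compounds plus 3 SD, cutoff set per campaign, cut at about 30% in these data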;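 further: 0% = DMSO wells and 100% = unlabeled Bim-BH3 peptide competitor; inhibitors lower millipolarization by displacing the labeled peptide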
# Target sequence (Q07817 whole entry, looked up): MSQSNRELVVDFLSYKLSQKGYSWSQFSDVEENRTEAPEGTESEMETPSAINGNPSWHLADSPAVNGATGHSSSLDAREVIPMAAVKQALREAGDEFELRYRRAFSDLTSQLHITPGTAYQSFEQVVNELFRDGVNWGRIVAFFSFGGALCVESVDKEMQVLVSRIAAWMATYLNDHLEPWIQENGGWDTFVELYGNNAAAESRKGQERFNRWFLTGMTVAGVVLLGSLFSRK
# IDE inh: human IDE inhibitors in live cells, primary screen, fluorescence polarization, HEK cells, FAbetaB substrate. Insulin-degrading enzyme (Homo sapiens), P14735. hit rate 0.41% among 320,000. AID 434962, 2010. inhibition, % at 5.59 µM. FAbetaB cleavage;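 active means percent inhibition above the average of all tested compounds plus 3 SD, set per screening campaign, cut at about 16% in these data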;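 further: IDE supplied by intact live HEK cells; FP after avidin binding of uncleaved biotin substrate so inhibition keeps polarization high; 0% = DMSO wells and 100% = 60 µM reference IDE inhibitor Ii1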
# MCL1-BIM inh: inhibitors of MCL1 binding to BIM-BH3, primary screen, biochemical, fluorescence polarization; hit rate 0.68% among 320,000; Induced myeloid leukemia cell differentiation protein Mcl-1 (Homo sapiens), Q07820; GST-MCL1 / FITC-Bim-BH3 fluorescence polarization; AID 2057, 2009; inhibition, % at 10.9 µM;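 active means inhibition above the mean inhibition of all tested compounds plus 3 SD, set per campaign, cut at about 40% in these data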;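 further: 0% = DMSO wells and 100% = unlabeled Bim-BH3 peptide control; higher means more loss of mP so more displacement of Bim peptide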
# Starred values were filed as active, the others as inactive; ? = inconclusive; . = no result shown.
SMILES,MEX-5 binding,GLD-1 TGE inh,IDE act,Bcl-xL primary,IDE inh,MCL1-BIM inh
O=C(COC(=O)c1cncc(Br)c1)NC12CC3CC(CC(C3)C1)C2,.,3,.,.,9,.
COC(=O)C1=NN(C(=O)c2ccccc2)C(O)(c2ccc([N+](=O)[O-])cc2)C1 (stereo not given),2,.,6,.,.,.
Cc1ccccc1-n1c(SCC(=O)c2cc(C)n(C)c2C)nnc1-c1cccnc1,2,5,-17,-2,7,-6
C#CCOCCOCCOCCNc1nc(N2CCN(C(=O)CCCCCCCCCCNC(=O)[C@H](CCCCN)n3cc(C[C@@H](C)CC)nn3)CC2)nc(N2CCN(C(=O)CCCCCCCCCCNC(=O)[C@H](CCCN=C(N)N)n3cc(C[C@@H](C)CC)nn3)CC2)n1,.,-3,47*,-3,-10,7
Cc1ccc(Cn2nc(C)c(C(=O)N3CCN(S(=O)(=O)/C=C/c4ccccc4)CC3)c2C)cc1,.,-1,33*,-4,-3,-3
CCOC(=O)C(=O)c1c(-c2ccc(C)cc2)nc2ccccn12,-2,7,0,63*,0,7
COC(=O)Nc1ccc2c(c1)OCO2,-1,-2,0,6,1,3
CCOc1ccc(C2C(C(=O)/C=C/c3ccco3)=C(O)C(=O)N2CCN2CCOCC2)cc1OC (stereo not given),0,12,7,34*,0,23
CCN1/C(=N\N)c2cccc3cccc1c23,-1,22,-5,52*,7,33
CCOC(=O)C1=C(C)OC(N)=C(C#N)C1c1cc2cc(C)ccc2nc1N1CCCCC1 (stereo not given),-7,22,2,33*,3,36
Cc1cccn2c(=O)c3cc(C(N)=S)c(=N)n(CCCN4CCOCC4)c3nc12,-13,-5,-1,33*,3,34
COc1cc(C2C(C#N)=C(N)Oc3n[nH]c(-c4cccnc4)c32)cc(Br)c1O (stereo not given),-34*,-9,-12,-1,8,-6
O=C(C(=S)N1CCOCC1)c1c[nH]c2ccccc12,-2,-3,4,-3,2,-5
Cc1ccc(N2C(=O)[C@@H]3[C@H](C2=O)C2c4ccccc4C=CN2[C@@H]3C(=O)c2ccco2)cc1 (stereo not given in full),.,.,3,.,.,.
COc1ccc(C(=O)/C=C/Nc2cccc(O)c2)cc1,1,-2,2,46*,4,48*
CCNC(=O)N1c2ccc(OCC)cc2C(C)=CC1(C)C,2,68*,2,48*,8,45*
O=C(c1ccco1)N1CCN(c2ccc(Cl)cc2)CC1,-2,0,-2,5,-2,6
COc1ccc(Br)cc1CN(C)C(=O)CNC(=O)c1ccc2ccccc2c1,2,-1,2,4,10,3
COc1ccc(-n2c(C)c3c(OC)cccc(=O)c3c2C)cc1,-3,6,-3,9,-1,4
Oc1ccc(/C=N/NC(=S)Nc2cccnc2)c(O)c1O,-43*,.,-18,.,.,.
CC1=C(C#N)C(=O)N(C2CCS(=O)(=O)C2)C(=O)/C1=C\c1ccc(C)o1 (stereo not given),?,-10,.,30*,8,52*
COc1cc(CNCCN(C)C)c(Br)cc1OC1CCCC1,1,3,-3,1,4,7
O=c1nc2c(O)cccn2c2c1c(=O)[nH]c1ccccc12,-26*,.,4,.,.,.
Cc1cccc(NS(=O)(=O)c2ccc(C)c(C(=O)NCC(c3cccs3)N3CCOCC3)c2)c1 (stereo not given),.,.,2,.,.,.
Cc1ccc2cc(/C=C3\N=C(c4ccccc4)OC3=O)c(N3CCOCC3)nc2c1,-34*,0,.,-4,2,-12
CC(C)(C)c1csc(NC(=O)Cc2ccc(S(=O)(=O)N3CCOCC3)s2)n1,-4,22,5,33*,-3,35
COc1cccc(CC(=O)Nc2cc(S(=O)(=O)N3CCOCC3)ccc2N2CCN(C)CC2)c1,.,1,4,-2,2,-1

# Source: PubChem BioAssay (several laboratories)
